Only some compounds are listed: those with a hit (about 21% of all), similar ones and a draw of the others.
Pf growth 96h = P. falciparum growth inhibition at 96 hour, primary screen for plastid delayed-death inhibitors | P. falciparum luciferase reporter growth, 96 h | actives 6.9% (n = 320,000) | Potency, µM (doses to about 28.7 µM), without a hit: at the top dose activity change, negative = inhibition, actives largely listed as inhibitors | AID 504834; further: potency means the concentration at half of the fitted maximal effect; on the % scale 0 is the no-effect control and ±100 the full control effect
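96 h incubation, 37 C, 5% CO2, of luciferase-reporter P. falciparum-infected RBCs (2% hematocrit, 0.05% parasitemia final) with test compounds; endpoint luminescence.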
CHX counter = counter-screen for Shiga toxin inhibitors: cycloheximide protein synthesis inhibition | cell reporter, cycloheximide protein synthesis inhibition counterscreen | max response, % | actives 12% (n = 300,000); in the data active means max response mostly above about 13%, no sharp cut-off; inactive means mostly below about 14%; further: read at 38.3 µM for the half of the compounds with a filed dose; 0% is about no effect
HCV inhibitor = HCV inhibition; AID 651820; Huh7.5.1 HCVcc-Cre infection, luciferase reporter, 44 h; actives 3.4% (n = 340,000); Potency, µM (top dose mostly 41.8 µM), for inactives: at the highest dose activity change, negative = inhibition, usual class: inhibitors; further: potency means the concentration at half of the fitted maximal effect; on the % scale 0 is the no-effect control and ±100 the full control effect
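Compounds are dispensed onto cells plated 4 h earlier at 1,000 per well, with HCVcc-Cre virus (about 0.5 moi) added next. Following 44 h of culture, luminescent signal is measured for 15 sec after 15 min with substrate at room temperature.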
Shiga toxin inh = blocks Shiga toxin action in Vero cells; Vero cells, Shiga toxin protein synthesis inhibition reporter; inhibition, % at 38.7 µM; actives 9.2% (n = 290,000); AID 2315; in the data active means inhibition mostly above about 28%, no sharp cut-off; inactive means mostly below about 43%; further: 0% is about no effect
AMA1-RON2 inh = AMA1-RON2 (P. falciparum) interaction inhibition. AlphaScreen AMA1-biotinylated RON2 peptide binding. Potency, µM (titrated, usually from 58.2 µM), inactives show at the top dose activity change, negative = inhibition, actives largely listed as inhibitors. actives 0.2% (n = 360,000). AID 720542;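 further: potency means the concentration at half of the fitted maximal effect; 0% = vehicle wells and -100% = peptide control; nearly all actives have a fitted effect of over 45% in size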
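AMA1 (3D7) with his tag at 25 nM final met compounds first, then biotinylated RON2 peptide at 25 nM; detection used donor plus acceptor beads, 10 µg/mL apiece, read by AlphaScreen after 30 min at room temperature.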
Pf growth 48h = inhibits P. falciparum growth in the first generation, 48 h | actives 5.9% (n = 310,000) | Potency, µM (series often up to 28.7 µM), for inactives: top-dose activity change, negative = inhibition, actives largely listed as inhibitors | P. falciparum luciferase growth in erythrocytes, 48 h | AID 504832; further: potency means the concentration at half of the fitted maximal effect; on the % scale 0 is the no-effect control and ±100 the full control effect
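Erythrocytes infected with P. falciparum carrying an integrated firefly luciferase reporter (2% hematocrit, 0.1% parasitemia final) were exposed to compounds in RPMI 1640 with 0.5% Albumax at 37 C, 5% CO2. Growth inhibition was scored as reduced luminescence.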
Numbers without * were called inactive; ? = inconclusive; . = no result given; [ ] = another dose, or the depositor's remark. Unless noted, the call rests on the fitted dose curve; in most records, active means well fitted curve in the direction sought with a large enough effect; inconclusive means small, poorly fitted or top-dose-only effect, or another doubt; inactive means no such curve, though single readings can be large; an effect the other way counts as inactive or inconclusive.

SMILES | Pf growth 96h | CHX counter | HCV inhibitor | Shiga toxin inh | AMA1-RON2 inh | Pf growth 48h
CC12CCC=CC1C(c1ccc3ccccc3c1)N(Cc1ccccc1)C2=O (centres undefined) | . | 1.0 | . | -4.8 | . | .
O=C(/C=C/c1ccco1)Nc1nc(-c2ccccn2)cs1 | ? | 49.1* | -16.2% | 53.5* | -27.5% | ?
COc1cccc(CCNC(=O)CC2C(=O)NCCN2CC(C)(C)C)c1 (centres undefined) | 14.7µM* | -3.8 | 4.4% | -3.5 | -4.6% | 12.6%
C[N+]1(CCCCSc2ccc(O)cc2)CCCCC1 | -11.9% | 7.9 | 6.3% | -14.0 | -5.5% | 9.28µM*
COc1ccc(Cl)cc1NC(=O)C1CC(c2ccccc2Cl)=NO1 (centres undefined) | . | . | . | . | 0.0% | .
O=C(CN1C(=O)CCC1=O)Nc1nc(-c2ccccn2)cs1 | ? | -5.3 | ? | -10.0 | 7.0% | .
CN1CCN(C(=O)C2CCC(=O)N(Cc3cccc(C(F)(F)F)c3)C2)CC1 (centres undefined) | -21.3% | 3.9 | -5.5% | -17.1 | -10.8% | 3.2%
CC(=O)NC(C)C(=O)OCC(=O)c1ccc(-c2ccccc2)cc1 (centres undefined) | 35.1% | 16.1* | -1.5% | 49.1* | -1.7% | 23.6%
CC(C)S(=O)(=O)c1csc(NC(=O)Nc2ccc(Cl)cc2)c1 | 10.4µM* | 1.0 | -14.0% | 0.4 | -0.2% | ?
O=C(Nc1ccc(F)cc1F)c1csc(-c2ccncc2)n1 | 29.6% | 26.7* | ? | 14.6 | 11.1% | -9.0%
c1ccc(-c2cc3n(c2)CCc2ccccc2-3)cc1 | -8.6% | 14.9* | -13.7% | 49.2* | -5.0% | ?
O=S(=O)(Nc1cccc(-c2cn3cccnc3n2)c1)c1ccc(Cl)cc1 | 0.0% | -1.9 | -9.1% | -5.1 | -20.6% | 14.6%
CCCCCCCCCCCCCCCCC(C(=O)O)C(O)(CC(=O)O)C(=O)O (centres undefined) | -21.8% | . | . | . | . | -4.8%
C=CCCC(=O)N1C[C@@H](CO)[C@@H](NC)C[C@H]1c1ccccc1Br | . | . | . | . | 4.8% | .
CC(C)On1c(SCC(=O)N(C)C)nc2ccccc2c1=O | -0.7% | -1.3 | 8.4% | -4.2 | -12.1% | ?
COc1ccccc1NC(=O)N1CCC(NC(=O)C(Cc2ccccc2F)NC(C)=O)CC1 (centres undefined) | -2.5% | -2.1 | -1.8% | -4.9 | -3.9% | -11.4%
O=C(c1cc(COc2ccc(F)cc2F)on1)N1CC2C[C@@H]3CC1C[C@H](C2)C3 | ? | 43.2* | ? | 115.2* | 5.4% | ?
CCOC(=O)CC(NC(=O)c1cc2cccc(OC)c2oc1=O)c1ccc(OC)cc1 (centres undefined) | 15.3% | 43.9* | -8.0% | 101.7* | 0.3% | 12.2%
COc1ccc(NC(=O)c2cccs2)c([N+](=O)[O-])c1 | 39.9% | 37.5* | -5.1% | 80.3* | -8.1% | 123.7%
Cc1nc(-c2ccccc2)sc1C(=O)Nc1ccc(S(N)(=O)=O)cc1 | 3.1% | -2.5 | ? | -5.2 | 0.8% | 2.2%
Cc1ccc(CSCC(=O)N2CCCC2)cc1 | ? | 23.7* | 4.3% | 86.6 | -9.4% | 21.0%
COc1ccc(N2C(=O)/C(=C\c3ccco3)N=C2SCC(=O)NC(C)C)cc1Cl | ? | 1.7 | ? | 7.4 | 6.0% | -30.0%
CC(=O)N1CCOc2ccc(S(=O)(=O)NC[C@H]3O[C@@H](n4ccc(=O)[nH]c4=O)[C@H](O)[C@@H]3O)cc21 | . | . | 13.3% | . | 22.1% | .
Nc1c2ccccc2nc2ccccc12 | 4.65µM* | -1.7 | 5.01µM* | -12.4 | 35.8% | 5.22µM*
O=C(/C=C/c1cccc(Br)c1)N1CCN(c2ccccn2)CC1 | ? | -3.8 | 22.4% | 2.7 | -10.4% | -16.1%
O=C(COc1ccc(-c2ccccc2)cc1)NNC(=O)Nc1ccc(F)cc1F | ? | 1.4 | 3.3% | -11.2 | 24.1% | 20.5%
CCOC(=O)CCCC(=O)N1CCOCCOCCN(C(=O)CCCC(=O)OCC)CCOCCOCC1 | ? | 43.4* | -6.0% | 62.6* | 4.2% | 108.4%

Assay outcomes deposited in PubChem by National Center for Advancing Translational Sciences (NCATS).
